TDP1 cell noCPT = qHTS for Inhibitors of human tyrosyl-DNA phosphodiesterase 1 (TDP1): qHTS in cells in absence of CPT; DT40 Tdp1-/- hTDP1 cells, no CPT, ATP luminescence, 48 h; Potency, µM (titrated, usually from 46.2 µM), without a hit: top-dose activity change, negative = growth inhibition, actives largely listed as inhibitors; 420,000 compounds, 15% hits; AID 686978, 2013; also: potency is read from the fitted curve at half-maximal effect; % is scaled to controls: 0 for no effect and ±100 for the full control effect; nearly all actives have a fitted effect of over 55% in size
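Readout: luminescence from CellTiter-Glo after 30 min in the dark at RT. Cells: DT40 Tdp1-/- with stable hTDP1, 400/well. Exposure: compounds alone, ≥48 hr, 37 °C.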
SW480 rereplic = A quantitative high throughput screen for small molecules that induce DNA re-replication in SW480 colon adenocarcinoma cells; AID 624297, 2012; SW480 DNA re-replication, Hoechst DNA content imaging, 48 h; 340,000 compounds, 1.8% hits; Potency, µM (titrated, usually from 46.1 µM), for the others: top-dose re-replication activation, hits mostly activators; also: potency is read from the fitted curve at half-maximal effect; % of control where 0% means no effect; nearly all actives have a fitted effect of over 55% in size
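Image-based read-out: total Hoechst fluorescence of nuclei (405 nm excitation, 500-530 nm emission), with hits raising the fraction of high-intensity nuclei. SW480 colon cells incubated 48 hr with compounds at 37 C.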
DT40 TDP1 CPT = qHTS for Inhibitors of human tyrosyl-DNA phosphodiesterase 1 (TDP1): qHTS in cells in presence of CPT | 420,000 compounds, 12% hits | chicken DT40 Tdp1-/-;hTDP1 cells + 20 nM CPT, ATP luminescence, 48 h | AID 686979, 2013 | Potency, µM (top dose mostly 46.2 µM), without a hit: at the highest dose activity change, negative = growth inhibition, usual class: inhibitors; also: potency is read from the fitted curve at half-maximal effect; % is scaled to controls: 0 for no effect and ±100 for the full control effect; nearly all actives have a fitted effect of over 55% in size
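Chicken DT40 Tdp1-/- cells stably complemented with human TDP1 were seeded at 400 cells/well in medium containing 20 nM camptothecin, exposed to pin-transferred compounds, and grown at 37 °C for at least 48 hr. Viability was read as ATP luminescence.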
BCR signal inh = qHTS Assay to Find Inhibitors of Chronic Active B-Cell Receptor Signaling; Potency, µM (titrated, usually from 46.1 µM), inactives show at the highest dose activity change, negative = inhibition, hits mostly inhibitors; 340,000 compounds, 0.05% hits; ABC-DLBCL IkBa-CBG/CBR reporter, luminescence ratio, 4 h; active = well fitted inhibition curve with a large enough effect in the signal ratio, with a control signal flat, not every such curve was filed as active; inconclusive = small, poorly fitted or top-dose-only effect, or effect the other way, or a change in a side signal; the % refers to the signal ratio;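 also: potency is read from the fitted curve at half-maximal effect; plate controls were basal doxycycline-induced cells for no effect and cells given 10 µM MG132 for full effect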
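TMD8 ABC-DLBCL cells carrying doxycycline-inducible green luciferase fused to IkappaBalpha plus unfused red luciferase were exposed to compounds (up to 46 uM) for 4 hrs at 37C. Activity came from the overlap-corrected green/red luminescence ratio.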
MCF10A rereplic = A quantitative high throughput screen for small molecules that induce DNA re-replication in MCF 10a normal breast cells; MCF 10A DNA re-replication, Hoechst nuclear intensity, 48 h; Potency, µM (highest dose often 46.1 µM), for inactives: at the highest dose activity, positive = re-replication, usual class: activators; 350,000 compounds, 2.9% hits; also: potency is read from the fitted curve at half-maximal effect; % of control where 0% means no effect; nearly all actives have a fitted effect of over 50% in size
IL1B secr inh = qHTS for Inhibitors of Inflammasome Signaling: IL-1-beta AlphaLISA Primary Screen; THP-1 LPS/ATP IL-1B secretion, AlphaLISA, 16 h; stronger effect = lower value; activity change, % at 57.5 µM; 360,000 compounds, 4.7% hits; in the data active = activity change below about -50%; inconclusive = mostly about -30% to -49%; also: % is scaled to controls: 0 for no effect and ±100 for the full control effect
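Secreted IL-1B measured by AlphaLISA bead assay after 16 h compound exposure of THP-1 cells; compounds (final up to 57.5 uM) added 1 h before LPS (250 ng/mL) and ATP (1.25 mM) stimulation; lower signal means less secretion.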
* marks the source's active call; other numbers are inactive results; u = inconclusive; x = no result shown; [ ] = dose if it differs, or a comment. Most compounds without a hit are left out; they make up all but 19% or so of the library. Unless noted, calls follow the shape of the dose curve; as a rule, active = well fitted curve in the direction sought with a large enough effect; inconclusive = small, poorly fitted or top-dose-only effect, or another doubt; inactive = no such curve, though single readings can be large; an effect the other way counts as inactive or inconclusive.

SMILES	TDP1 cell noCPT	SW480 rereplic	DT40 TDP1 CPT	BCR signal inh	MCF10A rereplic	IL1B secr inh
CCCCNC(=O)C[C@@H]1C[C@@]2(C(=O)OCC)CCCC=C2N(Cc2ccc3c(c2)OCO3)C1=O	21µM*	x	u	x	x	-11
CC(=O)c1cccc(NC(=O)C2=CC(c3ccc4c(c3)OCO4)=NS(=O)(=O)N2C)c1	16µM*	-3%	u	1%	3%	-16
COC(=O)/C(C#N)=C/c1ccc(-c2ccc(S(N)(=O)=O)cc2)o1	-26%	-3%	-1%	12%	-1%	-74*
CC(C)(C)S(=O)(=O)N1Cc2cc(=O)n(Cc3ccccc3)c(CCO)c2[C@H]1CCO	-5%	-4%	7%	x	2%	-6
CCOc1ccc2oc(=O)cc(CN3CCN(Cc4ccc(C)cc4)CC3)c2c1	15µM*	x	23µM*	x	x	x
N#Cc1ccc(OCC(=O)OCC(=O)Nc2sccc2C(N)=O)cc1	0%	-28%	9%	-2%	-3%	10
COc1ccc(CN(C)C(=O)/C=C/c2ccc(S(=O)(=O)N3CCOCC3)cc2)cc1F	21µM*	-2%	16µM*	-27%	8%	-14
COCc1c(C(=O)N2CCCCCC2)cnn1-c1nccc(-c2cccs2)n1	-5%	x	-1%	x	x	x
OCCC1CN(Cc2nc(-c3ccccc3)cs2)CCN1Cc1ccc(F)cc1 (configuration not stated)	16µM*	10%	23µM*	2%	u	-76*
O=S(=O)(c1ccccc1)N1c2cc(Cl)ccc2Oc2nc3ccccc3nc21	10µM*	15%	u	u	u	-8
O=C1C2C(C(=O)N1/N=C/c1ccc([N+](=O)[O-])o1)C1C=CC2C12CC2 (configuration not stated)	23µM*	u	16µM*	u	16µM*	-91*
COc1ccc(N2CCN(C(=O)C3CCCN(S(=O)(=O)c4cccc5cccnc45)C3)CC2)cc1 (configuration not stated)	u	-3%	16µM*	-5%	-4%	8
CCCc1cc(=O)n2[nH]c(-c3ccccc3)cc2n1	u	1%	-14%	u	0%	13
CC1=C(C(=O)Nc2ccccc2)C(c2ccc(F)cc2)n2nc(SCc3cc(C)ccc3C)nc2N1 (configuration not stated)	-17%	x	-17%	u	x	x
CC(C)c1ccc([C@@H]2O[C@H](CCc3ccccc3)CC3=C2C(=O)OC(C)(C)O3)cc1	16µM*	x	u	x	x	20
Cc1cccc(N2CCN(C(=O)C(Cc3ccccc3)n3cccc3)CC2)c1C (configuration not stated)	16µM*	u	18µM*	1%	5%	22
Cc1c(Cl)cccc1NC(=O)c1cnc2sc(N3CCCC3)nn2c1=O	-5%	x	-21%	x	x	x
COc1cc(OC)cc(-c2nnc(NC(=O)CCS(=O)(=O)c3ccc(C)cc3)o2)c1	u	u	u	-5%	4.6µM*	-3
COc1ccc(N(CC(=O)Nc2ccc(OC)c(Cl)c2)S(=O)(=O)c2c(C)noc2C)cc1	21µM*	12%	21µM*	2%	12%	1
Cc1nc(C)n(CCNC(=O)c2ccco2)n1	-3%	1%	2%	4%	0%	-3
C=CCNC(=S)N1CCN(S(=O)(=O)c2ccc(C)cc2)CC1	-19%	u	-21%	-5%	0%	11
Cc1cccc(NC(=O)CSc2nncn2N)c1C	-3%	x	8%	x	x	18
Cc1ccc[n+](CC(=O)c2ccc(-c3ccccc3)cc2)c1	2%	-1%	-1%	4%	-10%	16
COCCn1c(SCC(=O)Nc2ccccc2)nc2c(oc3ccccc32)c1=O	u	-3%	-28%	2%	-1%	-16
COc1ccccc1/C=N/NC(=O)c1cc2c(OC)c(OC)ccc2[nH]1	3.3µM*	u	4.1µM*	u	u	32
